# From PubChem
# Shown are actives, neighbours in structure and some others; about 0.9% of the full set was active somewhere.
# KAT2A inh: blocks human GCN5L2 histone acetyltransferase; GCN5L2 HAT assay, ThioGlo1 CoA-SH fluorescence; Potency, µM (titrated, usually from 58.9 µM), for the others: at the highest dose activity change, negative = inhibition, hits mostly inhibitors; 390,000 compounds, 0.21% hits; AID 504327
#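 Enzyme at 20nM final was mixed with library compounds for 15 min at room temperature. Peptide H3(1-25) at 75uM, acetyl-CoA at 70uM and ThioGlo1 at 50uM were then added. Plates were read immediately and after 20 min (Ex340nm/Em540nm).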
# LMNA splice mod: changes lamin A minigene splicing in HeLa cells; HeLa LMNA splicing GFP/RFP minigene ratio, 48 h; Potency, µM (series often up to 46.1 µM), without a hit: at the top dose ratio change, negative = inhibition, usual class: inhibitors; 200,000 compounds, 0.01% hits; AID 1487; active means well fitted inhibition curve with a large enough effect in the signal ratio, with a control signal flat, not every such curve was filed as active; inconclusive means small, poorly fitted or top-dose-only effect, or effect the other way, or a change in a side signal; the % refers to the signal ratio
#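 S3 HeLa cells stably expressing lamin A-EGFP splicing minigene plus DsRed2, 600 cells/well, 48 h compound exposure at 37C. Laser-scanning cytometry; analysed as GFP (500-530 nm)/RFP (575-640 nm) total intensity ratio; 0.5% DMSO vehicle.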
# BLM helicase inh: blocks DNA unwinding by human BLM helicase; Potency, µM (highest dose often 56.1 µM), for the others: top-dose activity change, negative = inhibition, usual class: inhibitors; recombinant BLM DNA unwinding, fluorescence dequenching; AID 2528; P54132; 350,000 compounds, 0.2% hits;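 further: plate controls were vehicle for no effect and no enzyme for full effect; nearly all actives have a fitted effect of over 35% in size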
# APE1 inh-1: APE1 (human) endonuclease inhibition. P27695. recombinant APE1, TAMRA/BHQ-2 abasic DNA cleavage fluorescence. Potency, µM (doses to about 65.8 µM), for the others: at the highest dose activity change, negative = inhibition, hits mostly inhibitors. 350,000 compounds, 0.35% hits;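 further: plate controls were vehicle for no effect and reference inhibitor for full effect; nearly all actives have a fitted effect of over 55% in size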
#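 APE1 at 0.75 nM final was preincubated with compound 15 min at room temperature, then 50 nM double-stranded THF abasic-site substrate (5'-TAMRA/3'-BHQ-2) was added. Fluorescence (ex 525/em 598 nm) was read kinetically; third-minus-first read gave activity.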
# RECQ1 helicase: inhibitors of human RECQ1 DNA helicase. P46063. RECQ1 DNA unwinding, red fluorescence kinetic read. Potency, µM (titrated, usually from 57.3 µM), for the others: at the top dose activity, negative = inhibition, usual class: inhibitors. 240,000 compounds, 0.54% hits;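 further: plate controls were vehicle for no effect and no enzyme for full effect; nearly all actives have a fitted effect of over 30% in size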
#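 50 nM RECQ1T1 preincubated 15 min with compound in Tris pH 8.0 buffer with MgCl2, DTT, Tween-20 and 2.5 ug/ml poly(dI-dC); started with 200 nM TAMRA/BHQ-2 forked duplex and 2 mM ATP. Unwinding read as fluorescence (525/598 nm), two reads 2 h apart.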
# TDP1 inh: TDP1 (human) enzyme inhibition | recombinant TDP1, AlphaScreen DNA substrate cleavage | Potency, µM (top dose mostly 130 µM), for the others: at the top dose activity change, negative = inhibition, most hits filed as inhibitors | 350,000 compounds, 0.28% hits; further: nearly all actives have a fitted effect of over 40% in size
# Target sequence (Q9NUW8 whole entry, looked up): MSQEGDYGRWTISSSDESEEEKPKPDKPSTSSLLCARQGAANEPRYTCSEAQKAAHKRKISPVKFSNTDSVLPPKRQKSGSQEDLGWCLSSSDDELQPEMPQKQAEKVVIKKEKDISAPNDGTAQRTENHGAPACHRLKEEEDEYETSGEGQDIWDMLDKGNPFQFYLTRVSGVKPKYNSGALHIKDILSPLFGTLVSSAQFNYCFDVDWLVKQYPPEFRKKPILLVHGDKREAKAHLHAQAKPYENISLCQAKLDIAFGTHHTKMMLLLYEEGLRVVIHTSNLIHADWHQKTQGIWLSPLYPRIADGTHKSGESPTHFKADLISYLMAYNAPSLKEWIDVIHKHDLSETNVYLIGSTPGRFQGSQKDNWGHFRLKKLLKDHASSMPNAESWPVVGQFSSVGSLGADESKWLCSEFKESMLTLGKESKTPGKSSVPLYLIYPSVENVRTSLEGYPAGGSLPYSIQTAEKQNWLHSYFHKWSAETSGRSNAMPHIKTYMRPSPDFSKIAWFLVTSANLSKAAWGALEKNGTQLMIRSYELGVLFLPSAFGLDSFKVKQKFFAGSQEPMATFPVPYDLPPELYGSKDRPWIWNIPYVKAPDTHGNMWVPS
#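 Enzyme-compound mixtures sat 15 min at room temperature, followed by a 5 min reaction with 15 nM final substrate and 10 min with AlphaScreen beads. Recombinant human Tdp1 was used at 1 nM final.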
# APE1 dye cs: DNA dye displacement counter-screen activity; shares compounds with APE1 inh-1; DNA fluorescent dye displacement counterscreen, fluorescence; Potency, µM (series often up to 28.5 µM), for the others: at the highest dose activity change, negative = inhibition, usual class: inhibitors; 480 compounds, 7% hits;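 further: loss of thiazole orange fluorescence as the dye is displaced from duplex DNA; 0% = ThO with dsDNA and no compound and -100% = ThO without dsDNA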
# EndoIV counter: counter-screen for APE1 inhibitors: inhibitors of E. coli endonuclease IV | 560 compounds, 4% hits | Potency, µM (doses to about 27.1 µM), for the others: at the top dose activity change, negative = inhibition, most hits filed as inhibitors | shares compounds with APE1 inh-1 | E. coli Endo IV, fluorogenic AP-site DNA cleavage;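 further: plate controls were uninhibited enzyme wells for no effect and no enzyme buffer wells for full effect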
# APE1 inh-2: APE1 (human) endonuclease inhibition, confirmation; shares compounds with APE1 inh-1; purified APE1, fluorogenic abasic-site DNA cleavage; Potency, µM (top dose mostly 57.1 µM), for inactives: top-dose activity change, negative = inhibition, hits mostly inhibitors; 750 compounds, 44% hits; AID 2572; further: nearly all actives have a fitted effect of over 30% in size
# APE1 FP: compounds that displace a DNA probe from human APE1 | 480 compounds, 7% hits | shares compounds with APE1 inh-1 | AID 2573 | Potency, µM (series often up to 28.5 µM), inactives show at the highest dose activity, negative = inhibition, hits mostly inhibitors | APE1 binding to TAMRA-labelled double-stranded DNA, fluorescence polarization displacement
# Numbers without * were called inactive; ? = inconclusive; . = no result shown; ! = a repeat was not active; [ ] = another dose, or the depositor's remark. Unless noted, the call rests on the fitted dose curve; in most records, active means well fitted curve in the direction sought with a large enough effect; inconclusive means small, poorly fitted or top-dose-only effect, or another doubt; inactive means no such curve, though single readings can be large; an effect the other way counts as inactive or inconclusive. Unless noted, on the % scale 0 is the no-effect control and ±100 the full control effect; potency means the concentration at half of the fitted maximal effect.
SMILES,KAT2A inh,LMNA splice mod,BLM helicase inh,APE1 inh-1,RECQ1 helicase,TDP1 inh,APE1 inh-2,others
CC(C)CC(=O)Nc1ccc(C(=O)Cn2c(=O)oc3ccccc32)cc1,-15%,.,-12%,?,-4%,-6%,?,APE1 dye cs=-8%;EndoIV counter=-4%;APE1 FP=4%
O=c1c2ccccc2nc(/C=C/c2cccnc2)n1Cc1ccccc1,1%,.,-6%,?,-7%,10µM*,28µM*,
C[n+]1c(-c2ccccc2)c2cc(N)ccc2c2ccc(N)cc21,0%,.,?,11µM*,.,.,.,
C/C=C/C=O,.,.,.,2%,-2%,6%,.,
CCN(CC)C(=O)N[C@H]1C=C2c3cccc4[nH]cc(c34)C[C@@H]2N(C)C1,-4%[21.4 µM],?,-10%[21.4 µM],3%[21 µM],-6%[25.9 µM],16%[21 µM],.,
N#CCBr,.,.,.,-3%,-14%,8%,.,
CCOc1ccc(N2C(=O)/C(=C/c3ccco3)C(=O)NC2=S)cc1,22µM*,.,?,21µM*,.,.,.,
CCCN(CCC)CCc1ccc(O)c(O)c1,-5%,?,.,0%,-1%,-7%,.,
CCCCOC(C)=O,.,.,.,2%,0%,13%,.,
COc1ccc(CN2C(=O)NC(=O)/C(=C/c3ccoc3)C2=O)cc1,?,.,-20%,8.9µM*,?,.,4µM*,APE1 dye cs=0%;EndoIV counter=-9%;APE1 FP=?
COc1ccc(CCNC(=O)c2c(N)n(CCN3CCOCC3)c3nc4ccccc4nc23)cc1,-11%,11%,-11%,1%,2%,-3%,.,
Nc1ccc2ccc3cccc[n+]3c2c1,-23%,.,-2%,-14%,.,.,.,
NCC(O)c1cc(O)c(O)cc1F (stereo not drawn),1%,?,.,1.1µM*!,?,.,-20%,EndoIV counter=-2%[57.1 µM]
COC(=O)C[C@@](O)(CCC(C)(C)O)C(=O)O[C@@H]1C(OC)=C[C@]23CCCN2CCc2cc4c(cc2[C@@H]13)OCO4,?,.,-1%,0%,-7%,4%,.,
COc1ccc(OC)c(C(O)C(C)N)c1 (stereo not drawn),1%,-1%,2%,5%,6%,3%,.,
Cc1ccccc1N1C(=O)/C(=C/c2ccco2)C(=O)NC1=S,2.2µM*,.,0.89µM*,0.075µM*,.,.,.,
